Test results as given in the supplement of paper PMC8975748.
Where a name gives a salt, the structure may show the parent alone.

System: Saccharomyces cerevisiae BY4741 SeMeCo community
Test: z-score of subpopulation abundance vs DMSO median, subpopulation auxotrophic for HU; higher = larger share of this subpopulation than in DMSO controls
Conditions: 10 µM; 24 h; SM minimal medium; subpopulation (auxotrophy): HU
Procedure: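 Fluorescent four-plasmid SeMeCo (self-establishing metabolically cooperating S. cerevisiae BY4741 community; plasmids pH-mRuby2, pL-mWasabi, pU-eCFP, pM-TagRFP657) was grown 24 h in minimal SM medium with each Selleck FDA-approved drug at 10 µM in 384-well plates. Cells were fixed and imaged by high-content confocal microscopy. For each auxotrophic subpopulation (and the prototroph), a z-score gives the deviation from the DMSO vehicle-control population median.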

Row | SMILES | z-score of subpopulation abundance
1 | CCN(CC)CCOC(=O)c1ccc(N)cc1Cl [Chloroprocaine HCl] | -0.26
2 | CCOC(=O)C1=C(COCCN)NC(C)=C(C(=O)OC)C1c1ccccc1Cl (stereo not given) [Amlodipine Besylate] | -7.3
3 | Cc1noc(NS(=O)(=O)c2ccc(N)cc2)c1C [Sulfisoxazole] | 0.32
4 | CC(N)C12CC3CC(CC(C3)C1)C2 (stereo not given) [Rimantadine] | 1.15
5 | COc1ccc([C@@H]2Sc3ccccc3N(CCN(C)C)C(=O)[C@@H]2OC(C)=O)cc1 [Diltiazem HCl] | -0.1
6 | CCN(CC)CC#CCOC(=O)C(O)(c1ccccc1)C1CCCCC1 (stereo not given) [Oxybutynin chloride] | -0.4
7 | OCCN1CCN(CCCN2c3ccccc3Sc3ccc(C(F)(F)F)cc32)CC1 [Fluphenazine dihydrochloride] | 0.37
8 | COc1cccc2c1C(=O)c1c(O)c3c(c(O)c1C2=O)C[C@@](O)(C(C)=O)C[C@@H]3O[C@H]1C[C@H](N)[C@H](O)[C@H](C)O1 [Daunorubicin HCl] | 4.21
9 | C=C1CCN([C@H](C)[C@](O)(Cn2cncn2)c2ccc(F)cc2F)CC1 [Efinaconazole] | 2.02
10 | C[C@H](NCc1ccc(OCc2cccc(F)c2)cc1)C(N)=O [Safinamide Mesylate] | 0.27
11 | CCOC(=O)C1=C(C)NC(C)=C(C(=O)OC)C1c1cccc(Cl)c1Cl (stereo not given) [Felodipine] | -6.8
12 | OC(Cn1cncn1)(Cn1cncn1)c1ccc(F)cc1F [Fluconazole] | -1.49
13 | Cc1ccc(Nc2c(F)cccc2Cl)c(CC(=O)O)c1 [Lumiracoxib] | -1.07
14 | COCCCOc1ccnc(C[S+]([O-])c2nc3ccccc3[nH]2)c1C (stereo not given) [Rebeprazole sodium] | -0.49
15 | Cc1ccccc1OCC(O)CO (stereo not given) [Mephenesin] | -0.86
16 | Clc1ccc(CSC(Cn2ccnc2)c2ccc(Cl)cc2Cl)cc1 (stereo not given) [Sulconazole Nitrate] | 14.1
17 | CCOC(=O)c1ccc(O)cc1 [Ethylparaben] | 1.78
18 | O=C1CN(/N=C/c2ccc(-c3ccc([N+](=O)[O-])cc3)o2)C(=O)N1 [Dantrolene sodium] | -3.33
19 | COc1cccc2c1C(=O)c1c(O)c3c(c(O)c1C2=O)CC(O)(C(=O)CO)CC3OC1CC(N)C(O)C(C)O1 (stereo not given) [Doxorubicin (Adriamycin) HCl] | 8.36
20 | CCC(C)(C)c1ccc(CC(C)CN2C[C@@H](C)O[C@@H](C)C2)cc1 (stereo not given in full) [Amorolfine HCl] | 5.04

Row | SMILES | z-score of subpopulation abundance
21 | CN(C)CC/C=C1/c2ccccc2Sc2ccc(Cl)cc21 [Chlorprothixene] | 0.13
22 | Nc1nc2c(ncn2COC(CO)CO)c(=O)[nH]1 [Ganciclovir] | -0.11
23 | C[C@@H](O)[C@H]1C(=O)N2C(C(=O)O)=C(S[C@@H]3CN[C@H](C(=O)N(C)C)C3)[C@H](C)[C@H]12 [Meropenem] | -0.01
24 | Cc1ncc([N+](=O)[O-])n1C [Dimetridazole] | 0.17
25 | Cc1nnc(SCC2=C(C(=O)O)N3C(=O)[C@@H](NC(=O)Cn4cnnn4)[C@H]3SC2)s1 [Cefazolin Sodium] | 2.2
26 | Nc1ccc(S(=O)(=O)Nc2ncccn2)cc1 [Sulfadiazine] | -0.2
27 | C[n+]1ccccc1/C=N/O [Pralidoxime chloride] | 0.45
28 | CCCCC(=O)O[C@H]1CC[C@H]2[C@@H]3CCc4cc(O)ccc4[C@H]3CC[C@]12C [Estradiol valerate] | -0.05
29 | Oc1c(Cl)cc(Cl)cc1Sc1cc(Cl)cc(Cl)c1O [Bithionol] | 5.87
30 | Cc1ccc(C(=O)C(C)CN2CCCCC2)cc1 (stereo not given) [Tolperisone HCl] | -0.2
31 | COc1cc2c(cc1OC)C(=O)C(CC1CCN(Cc3ccccc3)CC1)C2 (stereo not given) [Donepezil HCl] | 0.45
32 | NC(CO)(CO)CO [Trometamol] | 0.55
33 | NC(=O)N1c2ccccc2CC(=O)c2ccccc21 [Oxcarbazepine] | 0.16
34 | CC(=O)NO [Acetohydroxamic acid] | -0.11
35 | COc1ccccc1OCC(O)CN1CCN(CC(=O)Nc2c(C)cccc2C)CC1 (stereo not given) [Ranolazine] | -0.09
36 | CN[C@@H]1[C@@H](O)[C@@H](O[C@@H]2[C@@H](O)[C@H](O[C@H]3OC(CN)=CC[C@H]3N)[C@@H](N)C[C@H]2N)OC[C@]1(C)O [Sisomicin sulfate] | 0.07
37 | O=C(O)CCC(=O)Nc1ccc(S(=O)(=O)Nc2nccs2)cc1 [Succinylsulfathiazole] | -0.31
38 | Oc1cccc(O)c1 [Resorcinol] | -0.64
39 | CC1=C(C(=O)OCCN(Cc2ccccc2)c2ccccc2)C(c2cccc([N+](=O)[O-])c2)C(P2(=O)OCC(C)(C)CO2)=C(C)N1 (stereo not given) [Efonidipine] | 1.86
40 | COc1ccc2[nH]c([S+]([O-])Cc3ncc(C)c(OC)c3C)nc2c1 (stereo not given) [Omeprazole] | 0.46
